GPR151 activ: human GPR151 activation; Q8TDV0; PathHunter beta-arrestin GPR151 cells, luminescence; activation, % at 11.2 µM; 650,000 compounds, 1% hits; in the data active means activation above about 4.9%;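 further: 0% = median of compound wells and 100% = cells with positive control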
FBW7 act: activators of human E3 ligase FBW7; Q969H0; AlphaScreen FBW7–phospho-cyclin E peptide binding, activator screen; normalized activity (activation), % at 26.1 µM; 650,000 compounds, 0.13% hits; AID 1259310; in the data active means normalized activity above about 1.9%;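 further: purified mutant Fbw7 with reduced substrate affinity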
TEAD-YAP block: TEAD-YAP interaction inhibition; HEK-TIYL cells, TEAD-Gal4/YAP UAS-luciferase luminescence; inhibition, % at 9.12 µM; 640,000 compounds, 1.4% hits; AID 1259422; in the data active means inhibition above about 32%;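 further: 0% = median of test compound wells and 100% = reference inhibitor wells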
MITF inh: inhibitors of human MITF. O75030. AlphaScreen MITF homodimerization, bead proximity signal. inhibition, % at 2.6 µM. 650,000 compounds, 0.91% hits; in the data active means inhibition above about 50%;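 further: 0% = vehicle wells with protein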
Target sequence (O75030 whole entry, looked up): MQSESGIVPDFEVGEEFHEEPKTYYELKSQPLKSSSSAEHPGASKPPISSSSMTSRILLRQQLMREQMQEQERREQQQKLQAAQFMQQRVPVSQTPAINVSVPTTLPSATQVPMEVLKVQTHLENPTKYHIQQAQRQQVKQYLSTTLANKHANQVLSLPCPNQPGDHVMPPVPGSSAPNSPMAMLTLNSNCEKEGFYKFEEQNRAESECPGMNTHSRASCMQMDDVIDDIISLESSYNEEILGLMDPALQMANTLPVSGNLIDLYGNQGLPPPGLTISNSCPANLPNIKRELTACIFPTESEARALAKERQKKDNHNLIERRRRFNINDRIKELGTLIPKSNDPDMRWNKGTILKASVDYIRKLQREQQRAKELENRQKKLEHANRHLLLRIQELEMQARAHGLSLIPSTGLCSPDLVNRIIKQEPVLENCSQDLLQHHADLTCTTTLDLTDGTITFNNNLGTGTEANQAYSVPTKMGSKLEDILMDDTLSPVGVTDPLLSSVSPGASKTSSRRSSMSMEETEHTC
GPR151 confirm: confirmation of human GPR151 activators | shares compounds with GPR151 activ | activation, % at 11.2 µM | 6,700 tested, under 10 active | GPR151 PathHunter beta-arrestin cells, luminescence, 90 min; % of EA-reagent control over plate median;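 active means mean percent activation across replicates above the confirmation screen cutoff of 4.91%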
GPR119 ag: activates human GPR119 in a GPR151 counter-screen | GPR119 PathHunter beta-arrestin cells, luminescence, 90 min; 0 = compound-well median, 100 = enzyme-acceptor control | activation, % at 11.2 µM | shares compounds with GPR151 activ | 6,700 compounds, 0.3% hits;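 active means mean percent activation in the counterscreen above 29.09%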;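 further: counterscreen on off-target GPR119 to flag nonselective hits from the GPR151 activator screen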
* = called active by the depositor; · = no result given. Rows were chosen to be rich in hits. Some 3.5% of all compounds tested hit in one or more screens of this group.

SMILES	GPR151 activ	FBW7 act	TEAD-YAP block	MITF inh	GPR151 confirm	GPR119 ag
O=C(NCCCCc1ccccc1)c1cc([N+](=O)[O-])cc([N+](=O)[O-])c1	11*	0	8	17	1	11
COc1ccc(NC2=NC(C)(C)Cc3ccccc32)cc1	2	0	-3	9	·	·
COC(=O)c1cc2ccc3c(c2oc1=O)CN(c1ccc(Cl)cc1)CO3	-1	0	-2	-3	·	·
COc1cccc(CNC(=O)c2cnn3c(C)c(Cc4cc(C)ccc4C)c(C)nc23)c1	1	0	-10	4	·	·
Cc1ccc(-c2noc(CN(C(=O)c3ccc(Br)o3)C(C)C)n2)cc1	0	0	1	8	·	·
C[n+]1ccccc1/C=C/c1ccc([N+](=O)[O-])cc1	6.6*	0	-11	2	0	1
COc1ccc(-c2nc3ccccc3c(=O)n2NCc2cccc(OC)c2)cc1	0	0	8	10	·	·
CCOc1ccccc1CN1CCN(S(=O)(=O)c2ccc(F)cc2)CC1	-1	1	-10	5	·	·
CCOC(=O)c1cnc2ccc(OCC)cc2c1Nc1cccc(OC)c1	0	0	-1	3	·	·
COc1ccc(C(=O)Nc2ccnn2C2CCN(C(=O)C3CCOC3)CC2)cc1 (stereo not drawn)	5.8*	0	-8	5	1	0
O=C(NCC1CCC2(CCN(Cc3ccccn3)CC2)O1)c1cn2cc(Cl)ccc2n1 (stereo not drawn)	0	0	0	7	·	·
O=C(Nc1nc2ccccc2[nH]1)c1cccc(I)c1	0	0	-43	-10	·	·
CC(=O)N1CN(Cc2ccccc2)Cc2c1sc1c2CCCC1	5.5*	0	-8	1	0	-3
COc1ccc(Br)cc1/C=C/C(=O)NCC1(c2ccccc2)CCOCC1	1	0	-2	17	·	·
CCN(CC)C(=O)C1CCCN(c2nc(NCCOc3ccccc3)c3ncn(Cc4ccc(C(F)(F)F)cc4)c3n2)C1 (stereo not drawn)	0	0	0	10	·	·
COc1cccc(/C=C/C(=O)Nc2ccc(-c3cn[nH]c3)cc2)c1	-2	0	-4	-2	·	·
Cc1ccc(Nc2nc(-c3cc4cc(Br)ccc4oc3=O)cs2)cc1	-1	0	6	13	·	·
O=C(Cn1cncn1)N/N=C/c1ccc(Br)cc1	3	0	-3	2	·	·
COc1ccc(OC)c(NC(=O)c2c(NCc3ccc(C)o3)sc3c2CCCC3)c1	3	0	4	3	·	·
O=C(CSc1nnnn1-c1ccc(F)cc1F)N1CCOCC1	5.5*	0	-11	12	2	12
CCOc1ccc(NC(=O)c2sc3ncn(CC(=O)N4CC(C)CC(C)C4)c(=O)c3c2C)cc1 (stereo not drawn)	6.3*	0	20	2	-1	0
COc1ccc(/C(O)=C2/C(=O)C(=O)N(CCCO)C2c2cccc(Cl)c2)cc1F (stereo not drawn)	6.8*	0	4	1	1	12
O=C1OC(c2ccc(F)cc2)=N/C1=C\c1ccc(-c2ccc(I)cc2)o1	6.0*	0	-1	-1	0	-1
CCc1c(C)nc(SCCc2ccccc2)[nH]c1=O	5.4*	0	-9	4	-1	-12
CCCCc1cc(=O)oc2c(C)c(OCC(=O)OC(C)(C)C)ccc12	5.7*	0	-2	6	0	-1
SMILES	GPR151 activ	FBW7 act	TEAD-YAP block	MITF inh	GPR151 confirm	GPR119 ag
Cc1cc2ncn(-c3ncnc4sc5c(c34)CCCC5)c2cc1C	4.9*	1	-22	5	2	13
CCCCN(C)Cc1c(C(=O)N2CCN(C3CCCCC3)CC2)nc2ccccn12	7.3*	0	4	14	1	6
O=C(O)/C(=C/c1ccco1)NC(=O)c1ccccc1	0	-1	7	17	·	·
COc1ccc(-c2nnc3ccc(SCc4ccccc4)nn23)cc1OC	5.6*	0	-8	-3	0	3
CCOc1ccc(/C=C(\C#N)c2nc(-c3ccc(C)cc3C)cs2)cc1	0	0	-2	-2	·	·
CCOc1ccc(C2C(C(=O)OC)=C(C)NC3=C2C(=O)CC(c2ccc(OC)c(OC)c2)C3)cc1 (stereo not drawn)	0	0	-11	0	·	·
O=C1CCCc2c1sc1nc3n(c(=O)c21)CCCCC3	-1	0	-44	-2	·	·
Cc1cnc(NCc2ccc3c(c2)OCO3)nc1NCCCN1CCCC1=O	5.6*	1	-5	6	1	2
CC(=O)c1nn(-c2cccc(Cl)c2)cc1C(=O)c1cccs1	6.4*	0	-2	9	0	-8
Cc1ccc(NC(=O)C2CC(Cl)=CCC2C(=O)O)cc1[N+](=O)[O-] (stereo not drawn)	18*	0	9	-6	0	-4
CN(CCO)c1ccc(/C=N/NC(=O)c2cc3c(s2)CCCC3)cc1	6.2*	0	-9	-4	0	-6
Cc1ccc(N(CC(=O)NCCC(C)C)C(=O)CCC(=O)Nc2ccccn2)cc1	6.3*	0	-1	6	1	-1
Cc1nc2ccc(Br)cc2c(Cl)c1CCC(=O)O	8.9*	0	6	1	1	13
COC(=O)C1=C(C(=O)OC)[C@@H]2N(C)c3ccc(OC)cc3[C@@]23C[C@@H](C(=O)OC)N(C(=O)c2ccco2)C3=N1	6.1*	0	·	16	0	-3
COc1ccc(NC(=O)COc2ccc3c(=O)c(-c4ccc(F)cc4)coc3c2)cc1	5.4*	0	-5	-6	1	2
COc1ccc(-c2[nH]nc3c2C(c2c[nH]c4ccccc24)C(C#N)=C(N)O3)cc1OC (stereo not drawn)	6.4*	0	21	29	1	3
CCOC(=O)C1CCN(C(=O)/C=C/c2cccc([N+](=O)[O-])c2)CC1	6.6*	0	-7	0	0	1
O=C1N[C@@H](CO)C(=O)N2CCN(C(=O)c3cc(F)cc(F)c3)C[C@H]12	0	0	5	3	·	·
COc1cc(CN2CCN(C/C=C/c3ccccc3)CC2)c([N+](=O)[O-])cc1OC	-1	0	0	4	·	·
Cn1c(=O)c2c(nc3n2CC(c2ccc(Br)cc2)=NN3c2ccccc2)n(C)c1=O	3	0	6	12	·	·
Nc1cccc(-c2cnc3ccc(NCc4cccs4)nn23)c1	3	0	26	3	·	·

From PubChem
